The nature of assay [1]: inhibitors of TNFa-induced NFkB p65 translocation, primary screen, imaging, HUVEC, MLSMR starter and 10KST1 sets (AID 438;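 active means inhibition above 20% together with a positive visual image hit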;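 further: compound added about 3h40 before a 20 min TNFalpha stimulation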;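 on inhibition: signal is the nuclear over cytoplasmic p65 intensity ratio per well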). Conditions: HUVEC TNFa-induced p65 nuclear translocation; cell count: measured here: nuclei count (cytotoxicity indicator), at 2.08 µM; inhibition: at 2 µM, stronger effect = higher value, 0% TNFa-plus-vehicle, 100% no-TNFa wells.
Assay [2] can be described thus: endothelial E-selectin expression blockers – imaging, HUVEC, immunofluorescence, MLSMR starter and 10KST1 sets, primary screen (AID 487;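 active means visually confirmed hit in the image check and inhibition above 20%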;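 on inhibition: signal is fraction of cell area covered by stained E-selectin grains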;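 on nuclei count: 100% = median nuclei count of all wells on the same plate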). To be noted: HUVEC TNFalpha-induced E-selectin immunofluorescence imaging, at 2 µM; inhibition: stronger effect = higher value; nuclei count: measured here: cell number, toxicity.
A short description of assay [3]: Primary imaging screen for DUSP6 inhibitors that restore phospho-Erk in transfected HeLa cells, chemical complementation (AID 609;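 active means compounds giving at least 50% inhibition in the cell-based MKP-3 phosphatase rescue imaging test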;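 on inhibition: phospho-Erk level distribution per well compared with pooled transfected vehicle control wells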). To be noted: HeLa MKP-3 transfected, phospho-Erk imaging KS statistic, at 10 µM, cells stimulated with TPA for 15 min.
For assay [4], the target named is Dual specificity protein phosphatase 6 (Homo sapiens) (UniProt Q16828). The assay is described as above. To be noted: HeLa MKP-3 transfected, phospho-Erk imaging KS statistic; at 10 µM; stronger effect = higher value; cells stimulated with TPA for 15 min.
For assay [5], the target named is Voltage-gated potassium channel subunit beta-2 (Rattus norvegicus) (UniProt P62483). The assay can be described thus: inhibitors of rat Kvbeta2 reductase activity – biochemical, NADPH fluorescence, primary screen (AID 622;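 active means fluorescence slope higher than the sample average by over 3 SD, cut at about -0.22 in these data, passing the limit was not always enough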;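 further: slope of raw intensity against log time taken from 70 to 1610 s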). Conditions: recombinant KvBeta, 4-cyanobenzaldehyde reduction, at 10 µM, stronger effect = higher value.
For assay [6] the target is unchanged. In words: enhancers of rat Kvbeta2 NADPH turnover – biochemical, NADPH fluorescence, primary screen (AID 623;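 active means NADPH fluorescence slope more negative than the mean of all samples by about 3 SD, 99.7% confidence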;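 further: fluorescence intensity change per second fitted from 20 to 320 s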). Conditions: Recombinant KvBeta, NADPH fluorescence decrease slope, 10 min; at 10 µM; stronger effect = lower value.
The target in assay [7] is Alpha-2C adrenergic receptor (Homo sapiens) (UniProt P18825). The assay can be described thus: compounds altering alpha2C-coupled GIRK flux – cell-based, HEK293 alpha2C/GIRK1/2, thallium flux, primary screen (AID 624;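 active means fluorescence slope after compound addition differing from the mean of all screened samples at 99.7% confidence, in either direction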;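 further: slope of fluorescence ratio to pre-addition baseline per second over 15 to 24 s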). Conditions: thallium flux BTC fluorescence, at 10 µM, actives lie on both sides.
Assay [8] is described as follows: loss of swimming-algae plug formation – whole organism, Chlamydomonas reinhardtii, WT vs cilia-less mutant, absorbance, 96-well, primary screen (AID 463189).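 Further: 0% = wild type cc124 cells in DMSO and 100% = ciliumless bld1 mutant cells.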 Conditions: Chlamydomonas reinhardtii gravitaxis, OD600 absorbance, 2 days; at 10 µM; stronger effect = higher value.
Setting [9] is: measured here: cell density z-score.
Where [10] appears, read: measured here: nuclear c-Myc green intensity z-score.
Setting [11] is: measured here: nuclear pErk red intensity z-score, stronger effect = higher value.

9 molecules from PubChem BioAssay can be followed below.

Active and inactive are the calls of the source.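 How the source made its calls, unless noted: active means inhibition at or above 50% relative to wild type and mutant plate controls; inactive means inhibition below 50%.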

Chain of Alpha-2C adrenergic receptor (Homo sapiens) (P18825 whole entry, looked up): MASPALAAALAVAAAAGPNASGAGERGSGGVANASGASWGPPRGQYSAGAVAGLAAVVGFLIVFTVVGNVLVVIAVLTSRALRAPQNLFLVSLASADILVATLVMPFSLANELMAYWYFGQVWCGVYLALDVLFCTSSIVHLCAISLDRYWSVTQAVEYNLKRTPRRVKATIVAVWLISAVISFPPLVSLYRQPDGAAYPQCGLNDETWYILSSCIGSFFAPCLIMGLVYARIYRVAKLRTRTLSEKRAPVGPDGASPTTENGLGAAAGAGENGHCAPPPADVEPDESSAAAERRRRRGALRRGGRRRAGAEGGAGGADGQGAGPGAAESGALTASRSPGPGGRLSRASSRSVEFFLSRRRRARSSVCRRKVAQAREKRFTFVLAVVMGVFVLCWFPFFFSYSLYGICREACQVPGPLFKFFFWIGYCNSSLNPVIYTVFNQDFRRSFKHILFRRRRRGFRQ
Chain of Voltage-gated potassium channel subunit beta-2 (Rattus norvegicus) (P62483 whole entry, looked up): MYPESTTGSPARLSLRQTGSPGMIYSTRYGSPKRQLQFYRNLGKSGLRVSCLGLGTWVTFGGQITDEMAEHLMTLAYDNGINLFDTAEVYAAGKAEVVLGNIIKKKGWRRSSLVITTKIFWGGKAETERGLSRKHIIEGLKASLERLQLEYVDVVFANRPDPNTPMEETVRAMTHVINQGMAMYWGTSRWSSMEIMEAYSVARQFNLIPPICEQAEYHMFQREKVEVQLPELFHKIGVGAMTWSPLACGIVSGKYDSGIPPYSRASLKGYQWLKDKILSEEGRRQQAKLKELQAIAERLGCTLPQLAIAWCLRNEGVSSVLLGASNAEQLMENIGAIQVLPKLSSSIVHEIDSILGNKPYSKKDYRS
Chain of Dual specificity protein phosphatase 6 (Homo sapiens) (Q16828 whole entry, looked up): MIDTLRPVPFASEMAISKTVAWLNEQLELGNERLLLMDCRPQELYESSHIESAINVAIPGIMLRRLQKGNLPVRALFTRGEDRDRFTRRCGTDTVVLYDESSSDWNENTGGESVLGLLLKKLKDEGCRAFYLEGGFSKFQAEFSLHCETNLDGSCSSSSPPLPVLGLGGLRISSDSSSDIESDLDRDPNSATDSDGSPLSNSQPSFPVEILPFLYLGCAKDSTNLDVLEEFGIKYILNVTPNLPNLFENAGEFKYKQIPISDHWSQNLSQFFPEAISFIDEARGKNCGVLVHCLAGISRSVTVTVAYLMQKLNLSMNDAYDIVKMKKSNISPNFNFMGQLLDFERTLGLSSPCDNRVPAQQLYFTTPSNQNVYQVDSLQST

Consider `COC(=O)c1ccc(C2/C(=C(/O)c3ccc(OC)cc3)C(=O)C(=O)N2c2cc(C)on2)cc1` (stereo not drawn), for which the cell count in assay [1] came to 311. Further, the inhibition in assay [1] was -11.6% (inactive); in assay [2], -76.7% (inactive); in assay [4], 1.6e-07% (inactive); in assay [8], -6.24% (inactive). In assay [2], the nuclei count was 138%. Also, the z-score was 0.558 in assay [3] (setting [9]), -1.16 in assay [3] (setting [10]) and -1.06 in assay [3] (setting [11]). Besides, the fluorescence slope in assay [5] is -0.466 (inactive). Further, the NADPH fluorescence slope in assay [6] was -5.4e-05 (inactive). In addition, the slope in assay [7] was 0.00772 (inactive).

With `CC(C)Cn1nc(NC(=O)C(C)(C)C)c2cc3ccccc3nc21`, the cell count in assay [1] came to 366. For the same molecule, the inhibition in assay [1] was 1.4% (inactive); in assay [2] it was -86.4% (inactive); in assay [4], -5.26% (inactive); in assay [8] it was -27.1% (inactive). The nuclei count in assay [2] was 160%. The z-score is -0.914 in assay [3] (setting [9]), -0.417 in assay [3] (setting [10]) and 1.07 in assay [3] (setting [11]). Moreover, the fluorescence slope in assay [5] is -0.371 (inactive). In addition, in assay [6], the NADPH fluorescence slope is -0.000242 (inactive). For the same molecule, in assay [7], the slope was 0.00396 (inactive).

As to `COc1cccc(-c2nc(NCCN3CCOCC3)c3ccccc3n2)c1O`, in assay [1], the cell count was 355. The inhibition is -7.9% (inactive) in assay [1], 21.8% (inactive) in assay [2], 21% (inactive) in assay [4] and 95% (active) in assay [8]. For the same molecule, the nuclei count in assay [2] is 164%. In addition, the z-score in assay [3] (setting [9]) is -0.211; in assay [3] (setting [10]), -0.437; in assay [3] (setting [11]), -0.66. In addition, in assay [5], the fluorescence slope is -0.395 (inactive). For the same molecule, the NADPH fluorescence slope in assay [6] is -0.00024 (inactive). The slope in assay [7] is 0.00346 (inactive).

`c1ccc(CN2CCN(c3nc(-c4ccccn4)nc4ccccc34)CC2)cc1`: the cell count in assay [1] was determined as 275. Also, the inhibition in assay [1] was -1.9% (inactive); in assay [2] it was -134% (inactive); in assay [4], 20.2% (inactive); in assay [8], 130% (active). For the same molecule, the nuclei count in assay [2] came to 96.6%. Further, the z-score in assay [3] (setting [9]) is 0.978; in assay [3] (setting [10]) it was -1.13; in assay [3] (setting [11]) it was -0.507. Moreover, the fluorescence slope in assay [5] is -0.498 (inactive). The NADPH fluorescence slope in assay [6] is 4.9e-06 (inactive). In addition, the slope in assay [7] was 0.00604 (inactive).

Turning to `COc1cc(C2C(C(=O)c3cccs3)=C(O)C(=O)N2c2cc(C)on2)ccc1O` (stereo not drawn), the cell count in assay [1] was 340. For the same molecule, the inhibition in assay [1] is 4.6% (inactive); in assay [2] it was -93.3% (inactive); in assay [4], -10.5% (inactive); in assay [8] it was -10.7% (inactive). In assay [2], this molecule showed a nuclei count of 155%. The z-score is 0.402 in assay [3] (setting [9]), -0.247 in assay [3] (setting [10]) and -0.385 in assay [3] (setting [11]). Moreover, the fluorescence slope in assay [5] is -0.43 (inactive). The NADPH fluorescence slope in assay [6] is -0.000162 (inactive). For the same molecule, the slope in assay [7] is 0.00517 (inactive).

For `COC(=O)C1=C(C)N=C2SC(C)C(=O)N2C1/C=C/c1ccccc1OC` (stereo not drawn), in assay [1], the cell count came out at 366. The inhibition was 3.2% (inactive) in assay [1], -74.7% (inactive) in assay [2], -1.75% (inactive) in assay [4] and -14.7% (inactive) in assay [8]. In addition, the nuclei count in assay [2] is 143%. Also, the figures for the z-score in assay [3] (setting [9]), in assay [3] (setting [10]) and in assay [3] (setting [11]) were -1.74, 0.498 and 0.497, respectively. For the same molecule, the fluorescence slope in assay [5] is -0.423 (inactive). The NADPH fluorescence slope in assay [6] was -0.00012 (inactive). For the same molecule, the slope in assay [7] is 0.00673 (inactive).

Consider `COc1ccccc1N(Cc1cc2cccc(C)c2[nH]c1=O)C(=O)C(C)C`, for which the cell count in assay [1] was determined as 355. Also, the inhibition in assay [1] is -9.7% (inactive); in assay [2], -118% (inactive); in assay [4] it was 43.8% (inactive); in assay [8], 28.4% (inactive). Further, in assay [2], the nuclei count stood at 171%. In addition, the z-score in assay [3] (setting [9]) is 1.34; in assay [3] (setting [10]), -1.06; in assay [3] (setting [11]) it was -1.74. The fluorescence slope in assay [5] was -0.449 (inactive). The NADPH fluorescence slope in assay [6] is -0.000154 (inactive). Moreover, the slope in assay [7] is 0.00657 (inactive).

In the case of `C=C1C2(C(=O)Nc3nccs3)CCC(C2)C1(C)C` (stereo not drawn), the cell count in assay [1] was determined as 357. Moreover, the inhibition in assay [1] is -0.5% (inactive); in assay [2], -34.7% (inactive); in assay [4] it was -3.5% (inactive); in assay [8] it was 0.99% (inactive). The molecule also showed a nuclei count in assay [2] of 138%. In addition, the z-score was -1.77 in assay [3] (setting [9]), 1.86 in assay [3] (setting [10]) and 0.223 in assay [3] (setting [11]). Further, in assay [5], the fluorescence slope is -0.4 (inactive). Also, the NADPH fluorescence slope in assay [6] is -0.000131 (inactive). Also, in assay [7], the slope is 0.00676 (inactive).

In the case of `COc1cccc(-c2nc(NC(C)C)c3ccccc3n2)c1O`, the cell count in assay [1] was 342. Besides, the inhibition in assay [1] was -2.3% (inactive); in assay [2], -37.3% (inactive); in assay [4], 1.6e-07% (inactive); in assay [8] it was 75.4% (active). Further, the nuclei count in assay [2] is 152%. The figures for the z-score in assay [3] (setting [9]), in assay [3] (setting [10]) and in assay [3] (setting [11]) were -0.0785, 0.53 and 0.295, respectively. Further, in assay [5], the fluorescence slope was -0.436 (inactive). The NADPH fluorescence slope in assay [6] was -0.000146 (inactive). The slope in assay [7] is 0.00488 (inactive).
